Screening results as filed in PubChem.
An excerpt weighted towards active compounds, which were near 0.9% of everything screened.
TRb SRC2 PPI: TRbeta-SRC2 interaction inhibition; P10828; TRbeta-SRC2 peptide binding, fluorescence polarization; receptor liganded with 1 µM T3; Potency, µM (highest dose often 106 µM), inactives show top-dose activity change, negative = inhibition, hits mostly inhibitors; 280,000 compounds, 0.065% hits;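 note: plate controls were bound peptide for no effect and peptide without receptor for full effect; nearly all actives have a fitted effect of over 50% in size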
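Binding of a 20-amino-acid Texas Red SRC2 peptide (20 nM) to TRb ligand-binding domain (0.6 uM) with agonist T3 at 1 uM was followed by fluorescence polarization after a 5 hr room-temperature incubation.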
APE1 inh: APE1 (human) endonuclease inhibition | 350,000 compounds, 0.35% hits | Potency, µM (titrated, usually from 65.8 µM), inactives show top-dose activity change, negative = inhibition, usual class: inhibitors | P27695 | recombinant APE1, TAMRA/BHQ-2 abasic DNA cleavage fluorescence;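 note: plate controls were vehicle for no effect and reference inhibitor for full effect; nearly all actives have a fitted effect of over 55% in size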
Target sequence (P27695 whole entry, looked up): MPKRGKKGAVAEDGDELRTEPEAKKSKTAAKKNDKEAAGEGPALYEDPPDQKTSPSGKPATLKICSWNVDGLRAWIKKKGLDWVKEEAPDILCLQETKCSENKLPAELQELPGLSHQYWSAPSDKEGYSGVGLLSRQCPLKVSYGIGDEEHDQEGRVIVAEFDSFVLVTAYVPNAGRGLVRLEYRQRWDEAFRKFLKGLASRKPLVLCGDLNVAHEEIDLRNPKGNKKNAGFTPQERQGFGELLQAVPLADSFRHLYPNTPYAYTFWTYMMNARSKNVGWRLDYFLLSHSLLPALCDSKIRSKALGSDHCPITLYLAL
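Activity was derived from the fluorescence gain between first and third kinetic reads (60 s intervals, ex 525/em 598 nm) after 50 nM THF-abasic TAMRA/BHQ-2 duplex was added to 0.75 nM APE1 preincubated 15 min with compound.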
RECQ1 inh: inhibitors of human RECQ1 DNA helicase; P46063; RECQ1 DNA unwinding, red fluorescence kinetic read; Potency, µM (highest dose often 57.3 µM), for inactives: at the highest dose activity, negative = inhibition, usual class: inhibitors; 240,000 compounds, 0.54% hits;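 note: plate controls were vehicle for no effect and no enzyme for full effect; nearly all actives have a fitted effect of over 30% in size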
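50 nM RECQ1T1 preincubated 15 min with compound in Tris pH 8.0 buffer with MgCl2, DTT, Tween-20 and 2.5 ug/ml poly(dI-dC); started with 200 nM TAMRA/BHQ-2 forked duplex and 2 mM ATP. Unwinding read as fluorescence (525/598 nm), two reads 2 h apart.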
GoLoco inh red: blocks human Gai1 binding to RGS12 GoLoco peptide, red readout. P63096. Gai1:RGS12 GoLoco peptide FP, rhodamine, 10 min. Potency, µM (doses to about 61.6 µM), for the others: at the top dose activity, negative = inhibition, usual class: inhibitors. 230,000 compounds, 0.44% hits. AID 880; active = well fitted inhibition curve with a large enough effect, not every such curve was filed as active; inactive = no such curve, though single readings can be large or run the other way; note: nearly all actives have a fitted effect of over 30% in size
Target sequence (P63096 whole entry, looked up): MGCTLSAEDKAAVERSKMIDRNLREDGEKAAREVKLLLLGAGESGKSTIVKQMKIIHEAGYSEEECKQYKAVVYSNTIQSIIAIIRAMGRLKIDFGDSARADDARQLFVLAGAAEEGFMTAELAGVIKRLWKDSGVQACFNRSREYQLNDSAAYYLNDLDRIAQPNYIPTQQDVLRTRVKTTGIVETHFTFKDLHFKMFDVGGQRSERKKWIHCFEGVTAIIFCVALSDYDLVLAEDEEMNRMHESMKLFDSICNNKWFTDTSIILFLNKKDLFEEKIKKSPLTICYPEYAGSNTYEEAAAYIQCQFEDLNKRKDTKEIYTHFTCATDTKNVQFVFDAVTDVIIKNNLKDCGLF
TexasRed fluor: Texas Red fluorescence interference in TRb-SRC2 counter-screen. TRb/SRC2 Texas Red total fluorescence interference. Potency, µM (top dose mostly 106 µM), inactives show top-dose fluorescence change, negative = quenching. 280,000 compounds, 0.29% hits; active = well fitted curve in either direction with a large enough effect; inconclusive = small, poorly fitted or top-dose-only effect
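Flags fluorescent or light-absorbing compounds by total fluorescence, S + 2P, at 555 nm excitation and 632 nm emission. Mixture: 20 nM Texas Red SRC2 peptide, 0.6 uM human TRb LBD, 1 uM T3, 5% DMSO; compound exposure 5 h at ambient temperature.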
BLM inh: inhibitors of human Bloom syndrome helicase BLM; P54132; recombinant BLM DNA unwinding, fluorescence dequenching; Potency, µM (titrated, usually from 56.1 µM), without a hit: top-dose activity change, negative = inhibition, most hits filed as inhibitors; 350,000 compounds, 0.2% hits; AID 2528;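 note: plate controls were vehicle for no effect and no enzyme for full effect; nearly all actives have a fitted effect of over 35% in size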
* hit, by the source's call; i = inactive; ? = inconclusive; . = not tested or not shown; ! = repeats disagree; [ ] = dose if it differs, or a comment. Unless noted, calls come from the whole dose curve; as a rule, active = well fitted curve in the direction sought with a large enough effect; inconclusive = small, poorly fitted or top-dose-only effect, or another doubt; inactive = no such curve, though single readings can be large; an effect the other way counts as inactive or inconclusive. Unless noted, % is set by controls: 0 for no effect and ±100 for the full control effect; potency is the fitted concentration of half-maximal effect.

SMILES | TRb SRC2 PPI | APE1 inh | RECQ1 inh | GoLoco inh red | TexasRed fluor | BLM inh
Nc1c(C(=O)NCCN2CCOCC2)c2nc3ccccc3nc2n1Cc1ccccc1 | -6% | -11% | -11% | 2% | -1% | -8%
CCOCCOC(C)=O | 1% | 0% | -22% | 28µM* | -2% | .
CCCCn1c(=O)c(C=Nc2ccc(Cl)cc2)c(O)n(Cc2ccco2)c1=O | 7% | ? | -26% | 97% | 0% | -15%
O=C(N/N=C/c1c(O)n(Cc2ccco2)c(=O)[nH]c1=O)c1ccccc1O | 2% | ? | ? | 2% | -10% | -9%
Nc1c(C(=O)Nc2ccc(Br)cc2F)sc2nc3c(cc12)N1CCC3CC1 | -2% | . | . | . | 10µM*[quencher] | -2%
CN1C(CC(O)c2ccccc2)CCCC1CC(O)c1ccccc1 (centres undefined) | . | -2% | . | . | . | .
C[n+]1c(-c2ccccc2)c2cc(N)ccc2c2ccc(N)cc21 | . | 11µM* | . | . | . | ?
Oc1ccc2c3c1OC1C(O)CC[C@@]4(O)[C@@H](C2)N(CC2CCC2)CC[C@]314 (some centres undefined) | 2% | -2% | -6% | 6% | -3% | -1%
COC[C@H]1OC(=O)c2coc3c2[C@@]1(C)C1=C(C3=O)C2CCC(=O)[C@@]2(C)C[C@H]1OC(C)=O (some centres undefined) | 35µM* | ? | 35µM* | -7% | 45µM*![fluorescent] | 3%
CN[C@H]1C[C@H]2O[C@@](C)([C@H]1OC)n1c3ccccc3c3c4c(c5c6ccccc6n2c5c31)C(=O)NC4 | -8% | ? | 28µM* | 16% | -4% | -8%
CN1COCN(Cc2cnc(Cl)s2)/C1=N\[N+](=O)[O-] | -1%[201 µM] | . | . | . | 3%[201 µM] | .
CCCCn1c(NC(=O)c2ccc(Br)o2)c(C(=O)OCC)c2nc3ccccc3nc21 | -7% | 6% | -1% | -20% | -2% | 22µM*
CCOCn1c(-c2ccc(Cl)cc2)c(C#N)c(Br)c1C(F)(F)F | 2%[201 µM] | . | . | . | -4%[201 µM] | .
CC[N+](C)(CC)CCCCOc1ccc2c(c1)C(=O)c1cc(OCCCC[N+](C)(CC)CC)ccc1-2 | -2% | -5% | -13% | 11µM* | -6% | -29%
CC(C1CC1)C(O)(Cn1cncn1)c1ccc(Cl)cc1 (centres undefined) | 0%[201 µM] | . | . | . | 1%[201 µM] | .
CC(C)c1ccc(N2C(=O)NC(=O)/C(=C/C=C/c3ccco3)C2=O)cc1 | 11% | ? | ? | 126% | 10% | -21%
O=C1C[C@@H](c2ccc(O)cc2)Oc2cc(O)cc(O)c21 | -7% | -2% | -3% | 6% | 0% | 1%
C/C=C(\C)C(=O)O[C@H]1C[C@@H](OC(C)=O)[C@@]2(C(=O)OC)CO[C@H]3[C@@H](O)[C@@](C)([C@]45O[C@@]4(C)[C@H]4C[C@@H]5O[C@@H]5OC=C[C@@]54O)[C@H]4[C@]1(CO[C@]4(O)C(=O)OC)[C@@H]32 | -2%[201 µM] | . | . | . | -3%[201 µM] | .
O=C(O)c1cc[c]([Hg][S]c2ncnc3nc[nH]c23)cc1 | . | . | . | 0.63µM* | . | .
CC1(C)CC(=O)C2=C(C1)OC(N)=C([N+](=O)[O-])C2c1ccc(C#N)s1 (centres undefined) | -1% | ? | 28µM* | -5% | -4% | -2%
Cc1ccc(N2C(=O)NC(=O)/C(=C/c3ccoc3)C2=O)cc1 | 3% | 1.6µM* | 13µM* | 19% | 25% | 16µM*
O=c1[nH]c(=O)n(Cc2ccco2)c(O)c1C=NCc1ccco1 | 7% | 1% | -2% | 33% | -1% | -9%
COC[C@H]1OC(=O)c2coc3c2[C@@]1(C)C1=C(C3=O)[C@H]2CCC(=O)[C@@]2(C)C[C@H]1OC(C)=O | -23% | -9% | 13µM* | -1% | 24% | 1%
Cc1ccc(N2C(=O)NC(=O)/C(=C/C=C/c3ccco3)C2=O)cc1 | 23% | ? | 20µM* | 23% | 22% | 5%
Cc1ccc(C(=O)Nc2ccccc2)cc1S(=O)(=O)N1CCCC1 | 0% | . | . | . | -1% | -5%
SMILES | TRb SRC2 PPI | APE1 inh | RECQ1 inh | GoLoco inh red | TexasRed fluor | BLM inh
CC(=O)Nc1cccc([As](=O)(c2cccc(NC(C)=O)c2)c2cccc(NC(C)=O)c2)c1 | 4% | -9% | i | 5µM* | 0% | 24%
CC(C)N1C(=O)N(c2ccccc2)CSC1=NC(C)(C)C | -2%[201 µM] | . | . | . | 5%[201 µM] | .
CCCOCC(=Nc1ccc(Cl)cc1C(F)(F)F)n1ccnc1 | -11%[201 µM] | . | . | . | ? | .
CSC1=N[C@@](C)(c2ccccc2)C(=O)N1Nc1ccccc1 | 1%[201 µM] | . | . | . | -2%[201 µM] | .
CCC(C)c1ccc(O)cc1 (centres undefined) | -4%[201 µM] | . | . | . | -2%[201 µM] | .
C[C@@H]1NCCc2cc(O)c(O)cc21 | -5%[53 µM] | ? | -8%[25.9 µM] | 3.5µM* | -1%[53 µM] | 1%[21.4 µM]
Cc1cc(C=C2C(=O)N(C)C(=S)N(C)C2=O)c(C)n1-c1cccnc1 | 0% | -4% | -4% | 128% | -1% | 18µM*
Cc1ccc(N2C(=O)NC(=O)/C(=C\c3cccn3C(C)(C)C)C2=O)cc1 | -9% | 1% | 4% | 0% | 0% | -1%
Cc1cc(C)cc(N2C(=O)NC(=O)/C(=C\C=C\c3ccco3)C2=O)c1 | 10% | 12% | 14µM* | 95% | 20% | 2%
O=C1NC(=O)N(Cc2ccc(F)cc2)C(=O)/C1=C\C=C\c1ccco1 | 6% | ? | 28µM* | 201% | 7% | ?
Cn1c[n+](C)cc1C(O)c1ccccc1 (centres undefined) | 0% | 1% | -3% | 14µM* | -5% | 1%
CN(C)c1ccc(NC(=O)c2sc3nc4c(cc3c2N)N2CCC4CC2)cc1 | -8% | . | . | . | 14µM*[quencher] | -2%
CCOP(=O)(OCC)SCSCC | -1%[201 µM] | . | . | . | 0%[201 µM] | .
CCOc1ccccc1N=C1SCCCN1C | 3% | -2% | -3% | 3.5µM* | -3% | 0%
CCCCCOc1ccc(C)cc1CN(CCCl)CCCl | 32µM* | 1% | i | 9% | -1% | 2%
COC(=O)c1ccccc1N | 0% | 0% | -17% | 32µM* | -3% | .
CC1=NNC(=O)N(/N=C/c2cccnc2)C1 | -4%[201 µM] | . | . | . | -3%[201 µM] | .
CNC(=O)/C=C(\C)OP(=O)(OC)OC | -4%[201 µM] | . | . | . | 1%[201 µM] | .
O=C(O)C(Br)Br | 8% | 12% | 35µM* | 86% | ? | .
C[N+]1(C)CCN(c2ccccc2)CC1 | -3% | -7% | -9% | 28µM*! | -1% | -6%
COc1ccc(OC)c(N2C(=O)NC(=O)/C(=C\c3ccc([N+](=O)[O-])s3)C2=O)c1 | ? | ? | -21% | 193% | 16% | 16µM*
COCCCn1c(N)c(C(=O)Nc2ccccc2)c2nc3ccccc3nc21 | 5% | -2% | -14% | 12% | -3% | -13%
CC(C)(C)OOC(C)(C)CCC(C)(C)OOC(C)(C)C | 6%[201 µM] | . | . | . | -4%[201 µM] | .
COc1ccc(CN2C(=O)NC(=O)/C(=C/c3cc(OC)c(OC)c(OC)c3)C2=O)cc1 | 0% | 2% | -6% | -5% | -8% | -2%
CCS(=O)(=O)c1cccnc1S(=O)(=O)NC(=O)Nc1nc(OC)cc(OC)n1 | 0%[201 µM] | . | . | . | -4%[201 µM] | .
C=CCOC(=O)c1ccccc1N | 0% | 4% | -6% | 3% | -2% | .
Cc1sc(NC(=O)Cn2c(=O)oc3ccccc32)nc1-c1ccc(Cl)cc1 | 3% | 15% | -5% | -30% | 0% | -6%
CC(=O)Nc1cc([As](=O)(O)O)ccc1O | 0% | 6% | -3% | 12% | -1% | 0%
CCC(C)(C)c1ccc(O)cc1 | 0%[201 µM] | ? | -16% | 8.9µM*! | -3%[201 µM] | 2%
